From PubChem BioAssay (Tox21)
Inconclusive results are not listed. Activity calls are given as the source filed them. Calls follow the shape of the full dose curve.

Legend:
[1] = biological target: Acetylcholinesterase (Homo sapiens) (UniProt P22303); assay: Acetylcholinesterase (AChE) small molecule antagonists: colormetric cell-based qHTS assay (AID 1347395); also: nearly all actives have a fitted effect of over 30% in size
Outline: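 AChE inhibition read colorimetrically via DTNB–thiocholine in SH-SY5Y cells. Compound 30 min, substrate 90 min, both 37 C.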

[2] = biological target: Acetylcholinesterase (Homo sapiens) (UniProt P22303); assay: Acetylcholinesterase (AChE) small molecule antagonists: enzyme-based qHTS assay (AID 1347397); details: Potency: AChE enzyme activity inhibition; outcome: AChE enzyme activity inhibition; also: nearly all actives have a fitted effect of over 55% in size
Outline: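 Colorimetric DTNB read-out of thiocholine released from acetylthiocholine by recombinant human AChE (50 mU/mL as dispensed). Compounds were preincubated 30 min at RT before substrate/DTNB addition, with a 10 min RT reaction.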

[3] = biological target: Acetylcholinesterase (Homo sapiens) (UniProt P22303); assay: Acetylcholinesterase (AChE) small molecule antagonists: fluorescence cell-based qHTS assay (AID 1347398); details: Potency: AChE activity; outcome: AChE activity; also: nearly all actives have a fitted effect of over 50% in size
Outline: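 SH-SY5Y, 2,000 cells/well, attached overnight; cmpd 30 min 37 C; acetylthiocholine/Thiolite Green cocktail 40 min RT; fluorescence Ex/Em 490/520 nm.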

[4] = biological target: Acetylcholinesterase (Homo sapiens) (UniProt P22303); assay: Acetylcholinesterase (AChE) small molecule antagonists: enzyme-based qHTS assay with human liver microsomes (AID 1347399); details: Potency: qHTS inhibition; outcome: qHTS inhibition; also: nearly all actives have a fitted effect of over 60% in size
Outline: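 Recombinant human AChE (50 mU/mL in the enzyme mix) and human liver microsomes (0.25 mg/mL final) were preincubated with compound and NADPH (0.25 mg/mL final) for 30 min at 37 C. Acetylthiocholine/DTNB was then added; thiocholine was read colorimetrically after 10 min at room temperature.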
% is scaled to controls: 0 for no effect and ±100 for the full control effect.

Chain of Acetylcholinesterase (Homo sapiens) (P22303 whole entry, looked up): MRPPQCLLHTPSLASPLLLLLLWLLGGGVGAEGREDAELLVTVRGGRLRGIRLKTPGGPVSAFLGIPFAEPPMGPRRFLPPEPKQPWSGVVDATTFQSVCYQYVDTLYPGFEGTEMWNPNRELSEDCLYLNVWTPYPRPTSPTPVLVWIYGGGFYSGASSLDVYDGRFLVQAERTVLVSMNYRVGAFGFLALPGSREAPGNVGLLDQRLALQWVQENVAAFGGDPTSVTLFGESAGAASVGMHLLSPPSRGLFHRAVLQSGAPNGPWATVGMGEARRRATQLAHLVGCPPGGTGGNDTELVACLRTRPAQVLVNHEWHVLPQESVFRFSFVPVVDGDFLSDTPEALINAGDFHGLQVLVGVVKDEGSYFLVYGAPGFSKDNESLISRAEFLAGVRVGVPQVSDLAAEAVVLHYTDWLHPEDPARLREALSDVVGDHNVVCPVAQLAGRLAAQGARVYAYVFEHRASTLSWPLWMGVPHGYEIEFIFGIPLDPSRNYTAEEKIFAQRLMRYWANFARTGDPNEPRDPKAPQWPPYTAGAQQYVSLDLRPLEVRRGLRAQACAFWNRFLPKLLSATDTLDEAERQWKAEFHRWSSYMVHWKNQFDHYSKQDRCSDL

CC/C=C\CCO
inactive: Potency [1] | Potency [2] | Potency [3] | Potency [4]

Cc1cc(F)ccc1-c1cc(N2CC[C@@H](O)[C@H]2CO)ncc1N(C)C(=O)C(C)(C)c1cc(C(F)(F)F)cc(C(F)(F)F)c1
inactive: Potency [1] | Potency [2] | Potency [3] | Potency [4]

CCCCC(CC)COC(=O)/C=C/c1ccc(OC)cc1 (stereo not given)
inactive: Potency [1] | Potency [2] | Potency [3] | Potency [4]

CCOC(=O)CC(CC(=O)OCC)(OC(C)=O)C(=O)OCC
inactive: Potency [1] | Potency [2] | Potency [3] | Potency [4]

Cc1ccnc2c1NC(=O)c1cccnc1N2C1CC1
inactive: Potency [1] | Potency [2] | Potency [3] | Potency [4]

CCCO[Si](OCCC)(OCCC)OCCC
inactive: Potency [1] | Potency [2] | Potency [3] | Potency [4]

OC12N=C(c3ccccc3)SC1Cc1cc(Cl)ccc12 (stereo not given)
inactive: Potency [1] | Potency [2] | Potency [3] | Potency [4]

CC/C=C(\C(=O)N[C@@H]1C(=O)N2C(C(=O)OCOC(=O)C(C)(C)C)=C(COC(N)=O)CS[C@H]12)c1csc(N)n1
inactive: Potency [1] | Potency [2] | Potency [3] | Potency [4]

CC1=C(C(=O)OC(C)C)C(c2cccc([N+](=O)[O-])c2)C(C(=O)OC2CN(C(c3ccccc3)c3ccccc3)C2)=C(N)N1 (stereo not given)
inactive: Potency [1] | Potency [2] | Potency [3] | Potency [4]

CC(C)C(C)(C)C(C)(C)C(C)(C)S
inactive: Potency [1] | Potency [2] | Potency [3] | Potency [4]

CCCCC(CC)COC(C)=O (stereo not given)
inactive: Potency [1] | Potency [2] | Potency [3] | Potency [4]

C=CC(=O)OCC(CO)(COC(=O)C=C)COC(=O)C=C
inactive: Potency [1] | Potency [2] | Potency [3] | Potency [4]

COC(=O)CCCC(=O)OC
inactive: Potency [1] | Potency [2] | Potency [3] | Potency [4]

CCCCOCCOC(=O)COc1cc(Cl)c(Cl)cc1Cl
inactive: Potency [1] | Potency [2] | Potency [3] | Potency [4]

O=Nc1ccc(O)cc1
inactive: Potency [1] | Potency [2] | Potency [3] | Potency [4]

CC(=O)c1ccc(OCC(=O)N2CCCCC2)cc1
inactive: Potency [1] | Potency [2] | Potency [3] | Potency [4]

C/C=C/c1ccc(OCC)c(O)c1
inactive: Potency [1] | Potency [2] | Potency [3] | Potency [4]

C/C=C/c1ccc(OC)cc1
inactive: Potency [1] | Potency [2] | Potency [3] | Potency [4]

CC[C@H](c1ccc(O)cc1)[C@@H](CC)c1ccc(O)cc1
inactive: Potency [1] | Potency [2] | Potency [3] | Potency [4]

c1ccc(Sc2ccccc2)cc1
inactive: Potency [1] | Potency [2] | Potency [3] | Potency [4]

CN[C@@H]1[C@H](O)[C@H](NC)[C@H]2O[C@@]3(O)C(=O)C[C@@H](C)O[C@H]3O[C@@H]2[C@H]1O
inactive: Potency [1] | Potency [2] | Potency [3] | Potency [4]

CCCCC(CC)COC(=O)C(C#N)=C(c1ccccc1)c1ccccc1 (stereo not given)
inactive: Potency [1] | Potency [2] | Potency [3] | Potency [4]

O=C(OCc1ccccc1)c1ccc(O)cc1
inactive: Potency [1] | Potency [2] | Potency [3] | Potency [4]

CCSC(=O)N(CC)CC
inactive: Potency [1] | Potency [2] | Potency [3] | Potency [4]

CCCCC/C=C/CC(=O)OC
inactive: Potency [1] | Potency [2] | Potency [3] | Potency [4]

CC(C)CCCCCCN
inactive: Potency [1] | Potency [2] | Potency [3] | Potency [4]

COCCOC(=O)C1=C(C)NC(C)=C(C(=O)OC(C)C)C1c1cccc([N+](=O)[O-])c1 (stereo not given)
inactive: Potency [1] | Potency [2] | Potency [3] | Potency [4]

Cc1ccc(C)c(O)c1C
inactive: Potency [1] | Potency [2] | Potency [3] | Potency [4]

CC1=Nc2ccc3ccccc3c2C1(C)C
inactive: Potency [1] | Potency [2] | Potency [3] | Potency [4]

O=C(O)c1ccc(S(=O)(=O)O)cc1C(=O)O
inactive: Potency [1] | Potency [2] | Potency [3] | Potency [4]

NNc1nc(-c2ccccc2)cs1
inactive: Potency [1] | Potency [2] | Potency [3] | Potency [4]

O=S1(=O)c2cccc3cccc(c23)N1CCCN1CCN(c2ccc(F)cc2)CC1
inactive: Potency [1] | Potency [2] | Potency [3] | Potency [4]

COc1ccc(/C=N/NC(=O)c2ccncc2)cc1OC
inactive: Potency [1] | Potency [2] | Potency [3] | Potency [4]

C#C[C@]1(O)CC[C@H]2[C@@H]3CCC4=CC(=O)CC[C@@H]4[C@H]3CC[C@@]21CC
inactive: Potency [1] | Potency [2] | Potency [3] | Potency [4]

COc1cc(C)ccc1O
inactive: Potency [1] | Potency [2] | Potency [3] | Potency [4]

O=C(O)c1ccc[n+]([O-])c1
inactive: Potency [1] | Potency [2] | Potency [3] | Potency [4]

CCCC(=O)Nc1ccc(O)c(C(C)=O)c1
inactive: Potency [1] | Potency [2] | Potency [3] | Potency [4]

O=C=Nc1ccc(Cc2ccc(N=C=O)cc2)cc1
inactive: Potency [1] | Potency [2] | Potency [3] | Potency [4]

Nc1cccc(S(=O)(=O)c2cccc(N)c2)c1
inactive: Potency [1] | Potency [2] | Potency [3] | Potency [4]

Nc1nc(N)nc(-c2ccccc2)n1
inactive: Potency [1] | Potency [2] | Potency [3] | Potency [4]

O=C(O)c1cccc(O)c1
inactive: Potency [1] | Potency [2] | Potency [3] | Potency [4]

Cc1ccc(NC=O)c(C)c1
inactive: Potency [1] | Potency [2] | Potency [3] | Potency [4]

COc1cc([N+](=O)[O-])ccc1N
inactive: Potency [1] | Potency [2] | Potency [3] | Potency [4]

O=C(CCCCCCCCc1cccnc1)N1CCC(C=C(c2ccccc2)c2ccccc2)CC1
inactive: Potency [1] | Potency [2] | Potency [3] | Potency [4]

CO[Si](C)(C)OC
inactive: Potency [1] | Potency [2] | Potency [3] | Potency [4]

Cn1cccc1
inactive: Potency [1] | Potency [2] | Potency [3] | Potency [4]

CCCCCCCCCCCCCC
inactive: Potency [1] | Potency [2] | Potency [3] | Potency [4]

Cc1cc(=O)oc2cc(O)cc(O)c12
inactive: Potency [1] | Potency [2] | Potency [3] | Potency [4]

Cc1ccc(O)c(-n2nc3ccccc3n2)c1
inactive: Potency [1] | Potency [2] | Potency [3] | Potency [4]

O=c1[nH]c2cc(C(F)(F)F)c(N3CCOCC3)cc2n(CP(=O)(O)O)c1=O
inactive: Potency [1] | Potency [2] | Potency [3] | Potency [4]

Nc1ccc(C(=O)Oc2ccccc2)c(O)c1
inactive: Potency [1] | Potency [2] | Potency [3] | Potency [4]

c1cc(-c2ccncc2)ccn1
inactive: Potency [1] | Potency [2] | Potency [3] | Potency [4]

CCCCCCCC/C=C\CCCCCCCCOCCO
inactive: Potency [1] | Potency [2] | Potency [3] | Potency [4]

FC(F)(F)c1ccc(Cl)c(Cl)c1
inactive: Potency [1] | Potency [2] | Potency [3] | Potency [4]

S=C1NC=NC2N=CNC12 (stereo not given)
inactive: Potency [1] | Potency [2] | Potency [3] | Potency [4]

Cn1c(N)nc2nc[nH]c2c1=O
inactive: Potency [1] | Potency [2] | Potency [3] | Potency [4]

CCCC(C)c1ccccc1O (stereo not given)
inactive: Potency [1] | Potency [2] | Potency [3] | Potency [4]

CCCCCCCCCCCCCCCCBr
inactive: activity, negative = inhibition [1] 0.0868% [at 23.6 µM] | activity change, negative = inhibition [2] 2.89% [at 23.6 µM] | activity change, negative = inhibition [3] -0.68% [at 23.8 µM] | activity change, negative = inhibition [4] 0.57% [at 23.6 µM]

CCC(N)(CO)CO
inactive: Potency [1] | Potency [2] | Potency [3] | Potency [4]

COc1ccccc1OCC(O)COC(N)=O (stereo not given)
inactive: Potency [1] | Potency [2] | Potency [3] | Potency [4]
